Data published in PubChem BioAssay (NCATS).
Records with an inconclusive call do not appear. Active and inactive are the calls of the source. Calls come from the whole dose curve; as a rule, active = well fitted inhibition curve with a large enough effect; inconclusive = small, poorly fitted or top-dose-only effect; inactive = no such curve, though single readings can be large or run the other way.

Tested on: Zika virus NS2B-NS3 protease (linked construct)
Assay: Primary screen NINDS Rhodamine qHTS for Zika virus inhibitors (AID 1347160); note: nearly all actives have a fitted effect of over 55% in size
Conditions: purified NS2B-NS3 protease, Rhodamine110 substrate fluorescence; series mostly up to 33.1 µM; activity change, negative = inhibition: at the top concentration
Outline: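 Purified NS2B-NS3 protease with the NS2B hydrophilic domain joined by a flexible linker (25 nM) in 10 mM Tris-HCl pH 8.0, 0.01% Tween 20, preincubated 15 min at RT with compound; Rhodamine110 peptide substrate 1.5 µM; fluorescence change over 15 min; 4-parameter Hill fit.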
% is set by controls: 0 for no effect and ±100 for the full control effect.

SMILES	activity change, negative = inhibition	outcome
NC1(c2ccc(NC(=O)c3ccnc(-c4cc(C(=O)O)ccn4)c3)cc2)CC1	24.6% [at 57.1 µM] (inactive)	–
Cc1occc(=O)c1O[C@@H]1O[C@H](CO[C@@H]2OC[C@](O)(CO)[C@H]2O)[C@@H](O)[C@H](O)[C@H]1O	3.29% (inactive)	–
O=C(Nc1cc(-c2ccccc2)nn1-c1ccccc1F)c1ccc([N+](=O)[O-])cc1	15% [at 57.1 µM] (inactive)	–
C=C(C(=O)O)C1CC(OC(=O)CC(C)CC)C2(C)CCCC(=C)C2C1 (centres undefined)	-19.4% (inactive)	–
COc1ccc(OC2OC(CO[C@@H]3O[C@@H](C)[C@H](O)[C@@H](O)[C@H]3O)C(O)C(O)C2O)cc1OC (some centres undefined)	-10.7% (inactive)	–
O=C(O)CC(CCc1ccccc1)OC1OC(CO)C(O)C(O)C1O (centres undefined)	–	inactive [at 33.1 µM]
C[C@@H]1CC[C@]2(C(=O)O)CC[C@]3(C)C(=CCC4[C@@]5(C)C[C@@H](O)[C@H](O)[C@@](C)(CO)C5CC[C@]43C)C2[C@H]1C (some centres undefined)	-13.8% (inactive)	–
COC(=O)c1ccccc1O[C@@H]1O[C@H](CO[C@@H]2OC[C@@H](O)[C@H](O)[C@H]2O)[C@@H](O)[C@H](O)[C@H]1O	–	inactive [at 33.1 µM]
C=C1CCC(OC(C)=O)C2(C)CC3OC(=O)C(C)=C3CC12 (centres undefined)	–	inactive
